BLM helicase inh: inhibitors of human Bloom syndrome helicase BLM | P54132 | recombinant BLM DNA unwinding, fluorescence dequenching | Potency, µM (highest dose often 56.1 µM), usual class: inhibitors | 0.2% of 350,000 active; further: nearly all actives have a fitted effect of over 35% in size
APE1 inh: APE1 (human) endonuclease inhibition; P27695; recombinant APE1, TAMRA/BHQ-2 abasic DNA cleavage fluorescence; Potency, µM (highest dose often 65.8 µM), actives largely listed as inhibitors; 0.35% of 350,000 active; further: nearly all actives have a fitted effect of over 55% in size
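APE1 at 0.75 nM preincubated 15 min at room temperature with compound. Reaction then started with 50 nM double-stranded THF-abasic substrate labelled with TAMRA/BHQ-2, and 525/598 nm fluorescence read kinetically. Activity taken as third-minus-first read difference, normalized to DMSO and NSC13755 controls.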
RECQ1 inh: blocks DNA unwinding by human RECQ1; P46063; 0.54% of 240,000 active; RECQ1 DNA unwinding, red fluorescence kinetic read; Potency, µM (doses to about 57.3 µM), usual class: inhibitors; further: nearly all actives have a fitted effect of over 30% in size
Target sequence (P46063 whole entry, looked up): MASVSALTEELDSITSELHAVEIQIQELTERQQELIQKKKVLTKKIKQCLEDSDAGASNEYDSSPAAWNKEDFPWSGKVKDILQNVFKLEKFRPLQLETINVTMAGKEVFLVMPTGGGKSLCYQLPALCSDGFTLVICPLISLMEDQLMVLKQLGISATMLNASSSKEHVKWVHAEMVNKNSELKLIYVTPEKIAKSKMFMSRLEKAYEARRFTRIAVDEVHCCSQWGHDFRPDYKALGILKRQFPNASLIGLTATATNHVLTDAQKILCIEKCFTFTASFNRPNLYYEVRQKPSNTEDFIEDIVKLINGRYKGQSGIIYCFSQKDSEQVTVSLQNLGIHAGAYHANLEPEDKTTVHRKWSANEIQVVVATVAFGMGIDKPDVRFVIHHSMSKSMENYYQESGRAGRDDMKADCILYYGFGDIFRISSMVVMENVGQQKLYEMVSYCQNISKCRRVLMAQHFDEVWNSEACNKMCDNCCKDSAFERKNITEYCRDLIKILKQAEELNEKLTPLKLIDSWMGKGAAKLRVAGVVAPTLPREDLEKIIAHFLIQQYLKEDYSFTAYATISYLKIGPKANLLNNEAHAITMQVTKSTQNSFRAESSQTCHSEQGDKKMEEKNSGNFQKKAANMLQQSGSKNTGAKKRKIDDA
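50 nM RECQ1T1 preincubated 15 min with compound in Tris pH 8.0 buffer with MgCl2, DTT, Tween-20 and 2.5 ug/ml poly(dI-dC); started with 200 nM TAMRA/BHQ-2 forked duplex and 2 mM ATP. Unwinding read as fluorescence (525/598 nm), two reads 2 h apart.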
L3MBTL1 inh: inhibitors of human L3MBTL1; Q9Y468; AlphaScreen L3MBTL1–H3K9me1 peptide binding; Potency, µM (doses to about 57.1 µM), hits mostly inhibitors; 0.66% of 230,000 active; further: nearly all actives have a fitted effect of over 60% in size
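AlphaScreen proximity signal between nickel-chelate acceptor and streptavidin donor beads (final 10 ug/mL) reports binding of 50 nM L3MBTL1 to 75 nM biotin-H3 K9me1 peptide; complex incubated with compounds 30 min at room temperature; cefsulodin titration as control.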
Hits are given with their value; - = inactive; ? = inconclusive; . = no result shown; ! = not active in a repeat; [ ] = dose if it differs, or a comment. An excerpt weighted towards active compounds, which were near 0.78% of everything screened. The call rests on the fitted dose curve; in most records, active means well fitted curve in the direction sought with a large enough effect; inconclusive means small, poorly fitted or top-dose-only effect, or another doubt; inactive means no such curve, though single readings can be large; an effect the other way counts as inactive or inconclusive.

SMILES | BLM helicase inh | APE1 inh | RECQ1 inh | L3MBTL1 inh
CC(/C=C/c1ccco1)=N\NC(=O)CNc1ccc2ccccc2c1 | - | - | - | 35.5µM
CC1(C)CC(=O)C2=C(C1)c1c(ccc3ccccc13)NC2c1cc([N+](=O)[O-])cc([N+](=O)[O-])c1O (configuration not stated) | 22.4µM | - | - | -
Cc1onc(-c2c(F)cccc2Cl)c1C(=O)NC1C(=O)N2C1SC(C)(C)C2C(=O)O (configuration not stated) | - | . | . | .
CCOc1ccc(NC2=C(OC)C(=O)c3ccccc3C2=O)cc1 | - | ? | - | 25.1µM
CC(C)OC(=O)[C@@H]1CC[C@H](C)[C@@H](CCCC=O)O1 | - | - | - | .
C[C@]12O[C@H](C[C@]1(O)CO)n1c3ccccc3c3c4c(c5c6ccccc6n2c5c31)CNC4=O | - | . | . | .
Cc1ncc(CO)c(/C=N/NC(=S)Nc2ccc(F)cc2)c1O | - | - | - | 14.1µM
O=C(N=Nc1c(O)[nH]c2ccc([N+](=O)[O-])cc12)c1cc(-c2ccccc2Cl)nc2ccccc12 | 3.98µM | - | - | -
O=C(COC(=O)c1ccc([N+](=O)[O-])s1)NC(=O)NCc1ccccc1 | - | ? | - | 11.2µM
COc1cc(/C=N/NC(N)=O)ccc1OCC(=O)Nc1ccc(C)c(C)c1 | 10µM | - | - | -
C/C(=N\NC(=O)c1cc(C)nc2ccccc12)c1ccncc1 | - | - | . | .
Cn1c(=O)c2c(nc(Cl)n2CCOc2ccccc2)n(C)c1=O | - | - | . | .
Cc1cc(O)ccc1C1(c2ccc(O)cc2C)OC(=O)c2ccccc21 | - | - | - | -
C/C(=C\C=C(C#N)C#N)c1cc(C#N)c(N)o1 | ? | ? | 14.1µM | -
N=C(CC(O)COc1ccccc1-c1ccccc1)N1CCCCC1 (configuration not stated) | - | 10µM! | - | .
CC1CCN(c2nc3ccc(C(=O)NCc4ccccc4Cl)cc3s2)CC1 | - | . | . | .
Cc1cc(O)c2c(c1)OC1(C)CCC3C(C)(C)CCCC34COC2C14 (configuration not stated) | - | . | . | .
CCNc1nc(NCC)n2c(SCC(=O)Nc3ccc(OC(F)F)cc3)nnc2n1 | . | 10.6µM | . | ?
CCC[C@H](NC(=O)[C@H](Cc1ccc(O[S+](=O)([O-])O)cc1)NC(=O)OC(C)(C)C)C(=O)NCC(=O)N[C@@H](Cc1c[nH]c2ccccc12)C(=O)N[C@@H](CCC)C(=O)N[C@@H](CC(=O)OCCc1ccccc1)C(=O)O | - | - | - | .
COc1ccc(C(=O)Nc2nc3c(s2)Cc2cc(OC)ccc2-3)cc1 | ? | ? | - | -
Cc1ccc(-c2onc(C)c2C)cc1S(=O)(=O)NC1CCC(C)CC1 (configuration not stated) | - | . | . | .
Cc1cc(-c2ccc(N=Nc3cc(S(=O)(=O)O)c4ccccc4c3N)c(C)c2)ccc1N=Nc1cc(S(=O)(=O)O)c2ccccc2c1N | . | 25.1µM | 12.6µM | .
CN(C)/[N+]([O-])=N/Oc1cc(O/[N+]([O-])=N/N2CCCC2CO)c([N+](=O)[O-])cc1[N+](=O)[O-] (configuration not stated) | - | - | - | .
COc1ccc(OC)c(/C=N/c2oc(-c3ccco3)c(-c3ccco3)c2C#N)c1 | - | ? | ? | 25.1µM
CC1=C(C(=O)Nc2ccc(C)cc2Cl)C2(CCCCC2)OC1=O | - | . | . | .
SMILES | BLM helicase inh | APE1 inh | RECQ1 inh | L3MBTL1 inh
O=C(O)c1ccccn1 | - | - | . | 14.1µM
COc1ccc(CNc2nc(-c3ccc(N(C)C)cc3)nc3ccccc23)c(OC)c1 | 28.2µM | - | - | .
N=c1c(C(=O)NCc2ccc3c(c2)OCO3)cc2c(=O)n3ccccc3nc2n1Cc1cccnc1 | - | - | - | -
O=c1nc(N/N=C/c2ccccn2)cn[nH]1 | - | - | - | 5.01µM
CCNc1nc(NCC)n2c(SCC(=O)Nc3ccc(C)c(C)c3)nnc2n1 | . | ? | . | 28.2µM
COc1ccccc1C(=O)Nc1ncc2c(n1)CC(c1ccco1)CC2=O (configuration not stated) | - | 17.8µM | ? | ?
CCN(CC)c1ccc(C=C2C(=O)OC(c3ccccc3)OC2=O)cc1 (configuration not stated) | - | - | - | .
O=C1OC2(c3ccccc31)c1cc(I)c(O)c(I)c1Oc1c2cc(I)c(O)c1I | 22.4µM | 26.7µM | 28.2µM | 3.16µM
Cc1ccc(S(=O)(=O)NC(=O)c2cccc(Br)c2)cc1 | - | - | . | .
Cc1ccnc(NC(=S)NC(=O)/C=C/c2ccco2)c1 | - | ? | ? | .
CN(C)c1ccc(NC(=O)CSc2nc3ccsc3c(=O)n2CCCCCC(=O)O)cc1 | - | . | . | .
CC[C@H](C)[C@H](NC(=O)[C@H](CC(C)C)NC(=O)[C@H](CC(N)=O)NC(=O)[C@@H](NC(=O)[C@@H](N)Cc1ccc(O)cc1)[C@@H](C)CC)C(=O)N[C@@H](Cc1ccc(O)cc1)C(=O)N[C@@H](CCCN=C(N)N)C(=O)N[C@@H](CC(C)C)C(=O)N[C@@H](CCCN=C(N)N)C(=O)N[C@@H](Cc1ccc(O)cc1)C(N)=O | - | - | - | .
N#CC1=C(N)C2=C(N3CCCCC3)CCCC2C1(C#N)C#N (configuration not stated) | - | 35.5µM | ? | .
CC1=C(C(=O)Nc2ccccc2)C(c2ccc[nH]2)n2ncnc2N1 (configuration not stated) | - | - | . | 1.58µM
CCOC(=O)CN1C(=O)N[C@H](c2ccc(Br)cc2)C(C(C)=O)=C1C | - | 31.6µM | - | -
COc1ccc(OC)c(NC(=O)Cn2c(=O)cc(-c3ccccc3)c3c(C)nn(C)c32)c1 | - | . | . | .
CCN(CC)c1ccc(/C=C/C(=O)C2C(=O)C=C(C)OC2=O)cc1 (configuration not stated) | ? | ? | 15.8µM | .
COc1cccc(Nc2ccc(N3CCCCC3)cc2)c1OC | . | - | . | 35.5µM
Clc1cccc(-c2ccc(CNCc3ccccn3)o2)c1 | - | - | . | 22.4µM
Oc1ccc(-c2csc(-c3cccnc3)n2)cc1O | - | 15.8µM | - | .
CCc1ccc(CN2CCc3nc(N4CCN(c5ccccc5F)CC4)ncc3C2)cc1 | - | . | . | .
COc1ccccc1C(=O)N=Nc1c(O)[nH]c2ccc([N+](=O)[O-])cc12 | - | - | - | -
CC(C)NC(=O)C1CCC(Cn2c(=O)c3sccc3n(CC(=O)NCc3ccccc3)c2=O)CC1 (configuration not stated) | - | . | . | .
CC(C)=CCC/C(C)=C/CO/N=C1/C[C@@H](O)[C@@H](O)[C@@H]2[C@@H]3C(=O)N(C4CCCCC4)C(=O)[C@H]3CC[C@H]12 | -[12.4 µM] | -[12.4 µM] | -[11.5 µM] | .
C=C1C=C(C(F)F)n2ncc(C(=O)NCc3ccccc3C(F)(F)F)c2N1 | . | - | . | .
Cc1ncc(CO)c(/C=N/Nc2ccc(C(F)(F)F)cn2)c1O | - | - | . | .
CN(C)c1ccc(-c2cc(O)c3ncccc3c2)cc1 | . | - | . | -
Nc1cn(C2OC(CO)C(O)C2O)c(=O)[nH]c1=O (configuration not stated) | - | 18.9µM | . | -
O=C(NC1CC1)C1CCN(S(=O)(=O)c2cc(Cl)ccc2Cl)CC1 | - | - | - | -

From PubChem
